Where “and” joins values, the source holds several entries; their conditions need not be identical. Equal entries are not always repeated. The campaign covered roughly 5,500 compounds. About 2,000 (36%) were called active. Inconclusive results (about 18%) are left out. Cut-off read from the data, not from the text of the source: active = normalized growth mostly below about 0.91 (no sharp cut-off); inconclusive = no clear call, values can overlap the other calls; inactive = mostly above about 0.92. Some of the results follow.
Test: chemical genetic growth profiling, strain panel (AID 1159580);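 note: tested at 20 µM; growth read once vehicle control cultures reached saturation at 30 °C; 1 = growth at the plate median or of vehicle wells; lower values mean less growth of the strain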
Conditions: growth OD

Measured: normalized growth

CCc1cccc2c3c([nH]c12)C(CC)(CC(=O)O)OCC3 (stereo not given)
inactive: S. cerevisiae deletion strains, locus YKL009W, strain mrt4, hits give low values 0.965 | S. cerevisiae deletion strains, locus YKL068W, hits give low values 1 | S. cerevisiae deletion strains, locus YKL085W, strain MDH1 (second series), hits give low values 0.992 | S. cerevisiae deletion strains, locus YKL085W, strain MDH1, hits give low values 0.992 | S. cerevisiae deletion strains, locus YKL160W, strain elf1, hits give low values 0.975 | S. cerevisiae deletion strains, locus YKL190W, strain CNB1, hits give low values 1 | S. cerevisiae deletion strains, locus YKR001C, strain vps1, hits give low values 0.98 | S. cerevisiae deletion strains, locus YKR026C, strain gcn3, hits give low values 0.987 | S. cerevisiae deletion strains, locus YKR091W, strain srl3, hits give low values 0.978 | S. cerevisiae deletion strains, locus YLL001W, strain dnm1, hits give low values 0.961 | S. cerevisiae deletion strains, locus YLL026W, hits give low values 0.99 | S. cerevisiae deletion strains, locus YLL041C, strain sdh2, hits give low values 0.976 | S. cerevisiae deletion strains, locus YLR027C, strain aat2, hits give low values 0.987 | S. cerevisiae deletion strains, locus YLR039C, strain RIC1, hits give low values 0.989 | S. cerevisiae deletion strains, locus YLR058C, strain SHM2, hits give low values 1.01 | S. cerevisiae deletion strains, locus YLR102C, strain apc9, hits give low values 1 | S. cerevisiae deletion strains, locus YLR113W, strain HOG1, hits give low values 0.938 | S. cerevisiae deletion strains, locus YLR221C, strain rsa3, hits give low values 0.993 | S. cerevisiae deletion strains, locus YLR258W, strain gsy2, hits give low values 0.994 | S. cerevisiae deletion strains, locus YLR262C, strain YPT6 (second series), hits give low values 0.93 | S. cerevisiae deletion strains, locus YLR262C, strain YPT6, hits give low values 0.978 | S. cerevisiae deletion strains, locus YLR268W, strain sec22, hits give low values 1.05 | S. cerevisiae deletion strains, locus YLR320W, strain mms22, hits give low values 1.01 | S. cerevisiae deletion strains, locus YLR330W, strain CHS5, hits give low values 1.01 | S. cerevisiae deletion strains, locus YLR342W, strain FKS1 (second series), hits give low values 1.03 | S. cerevisiae deletion strains, locus YLR342W, strain FKS1, hits give low values 0.985 | S. cerevisiae deletion strains, locus YLR357W, strain rsc2, hits give low values 0.918 | S. cerevisiae deletion strains, locus YLR370C, strain arc18, hits give low values 0.973 | S. cerevisiae deletion strains, locus YLR371W, strain rom2, hits give low values 0.987 | S. cerevisiae deletion strains, locus YLR384C, strain iki3, hits give low values 0.967 | S. cerevisiae deletion strains, locus YLR418C, strain cdc73, hits give low values 0.995 | S. cerevisiae deletion strains, locus YML016C, strain PPZ1, hits give low values 1 | S. cerevisiae deletion strains, locus YML032C, strain rad52, hits give low values 1.01 | S. cerevisiae deletion strains, locus YML120C, strain ndi1, hits give low values 0.977 | S. cerevisiae deletion strains, locus YML124C, strain tub3, hits give low values 1 | S. cerevisiae deletion strains, locus YMR058W, strain fet3, hits give low values 0.993 | S. cerevisiae deletion strains, locus YMR078C, strain ctf18, hits give low values 1 | S. cerevisiae deletion strains, locus YMR125W, strain sto1, hits give low values 0.924 | S. cerevisiae deletion strains, locus YMR129W, hits give low values 0.972 | S. cerevisiae deletion strains, locus YMR205C, strain PFK2, hits give low values 0.98 | S. cerevisiae deletion strains, locus YMR223W, strain ubp8, hits give low values 0.99 | S. cerevisiae deletion strains, locus YMR231W, strain pep5, hits give low values 0.967 | S. cerevisiae deletion strains, locus YMR263W, strain SAP30, hits give low values 1.01 and 1 | S. cerevisiae deletion strains, locus YMR307W, strain GAS1, hits give low values 0.923 and 1.01 | S. cerevisiae deletion strains, locus YNL067W, strain RPL9B, hits give low values 1.02 | S. cerevisiae deletion strains, locus YNL071W, strain lat1, hits give low values 0.988 | S. cerevisiae deletion strains, locus YNL128W, strain TEP1, hits give low values 1.01 | S. cerevisiae deletion strains, locus YNL153C, strain GIM3, hits give low values 1.02 | S. cerevisiae deletion strains, locus YNL175C, strain NOP13, hits give low values 0.994 | S. cerevisiae deletion strains, locus YNL183C, strain NPR1, hits give low values 0.93 | S. cerevisiae deletion strains, locus YNL197C, strain WHI3, hits give low values 0.954 | S. cerevisiae deletion strains, locus YNL209W, strain ssb2, hits give low values 0.972 | S. cerevisiae deletion strains, locus YNL224C, strain SQS1, hits give low values 0.987 | S. cerevisiae deletion strains, locus YNL233W, strain BNI4, hits give low values 1.01 | S. cerevisiae deletion strains, locus YNL248C, strain rpa49, hits give low values 0.981 | S. cerevisiae deletion strains, locus YNL250W, strain rad50, hits give low values 0.992 | S. cerevisiae deletion strains, locus YNL271C, strain bni1, hits give low values 1.01 | S. cerevisiae deletion strains, locus YNL298W, strain CLA4, hits give low values 0.984 | S. cerevisiae deletion strains, locus YNL307C, strain MCK1, hits give low values 1 | S. cerevisiae deletion strains, locus YNL322C, strain KRE1 (second series), hits give low values 0.965 | S. cerevisiae deletion strains, locus YNL322C, strain KRE1, hits give low values 1 | S. cerevisiae deletion strains, locus YNR049C, strain mso1, hits give low values 0.963 | S. cerevisiae deletion strains, locus YNR052C, strain pop2, hits give low values 1.01 | S. cerevisiae deletion strains, locus YOL006C, strain TOP1, hits give low values 1.08 | S. cerevisiae deletion strains, locus YOL012C, strain htz1 0.943 | S. cerevisiae deletion strains, locus YOL147C, strain pex11, hits give low values 1 | S. cerevisiae deletion strains, locus YOR001W, strain rrp6, hits give low values 0.949 | S. cerevisiae deletion strains, locus YOR061W, strain CKA2, hits give low values 1.01 | S. cerevisiae deletion strains, locus YOR069W, strain VPS5, hits give low values 1 | S. cerevisiae deletion strains, locus YOR070C, strain gyp1, hits give low values 0.981 | S. cerevisiae deletion strains, locus YOR080W, strain dia2, hits give low values 0.972 | S. cerevisiae deletion strains, locus YOR083W, strain WHI5 (second series), hits give low values 0.978 | S. cerevisiae deletion strains, locus YOR083W, strain WHI5, hits give low values 0.987 | S. cerevisiae deletion strains, locus YOR106W, strain vam3, hits give low values 0.969 | S. cerevisiae deletion strains, locus YOR136W, strain idh2, hits give low values 0.998 | S. cerevisiae deletion strains, locus YOR144C, strain elg1, hits give low values 1 | S. cerevisiae deletion strains, locus YOR184W, strain ser1, hits give low values 1.01 | S. cerevisiae deletion strains, locus YOR231W, strain MKK1, hits give low values 0.986 | S. cerevisiae deletion strains, locus YOR265W, strain rbl2, hits give low values 1 | S. cerevisiae deletion strains, locus YOR270C, strain vph1, hits give low values 0.969 | S. cerevisiae deletion strains, locus YOR290C, strain snf2, hits give low values 1 | S. cerevisiae deletion strains, locus YOR316C, strain cot1, hits give low values 1 | S. cerevisiae deletion strains, locus YPL051W, strain arl3, hits give low values 0.994 | S. cerevisiae deletion strains, locus YPL055C, strain LGE1, hits give low values 0.989 | S. cerevisiae deletion strains, locus YPL078C, strain atp4, hits give low values 0.963 | S. cerevisiae deletion strains, locus YPL106C, strain sse1, hits give low values 1.03 | S. cerevisiae deletion strains, locus YPL240C, strain hsp82, hits give low values 0.976 | S. cerevisiae deletion strains, locus YPL241C, strain CIN2, hits give low values 1.01 | S. cerevisiae deletion strains, locus YPL256C, strain CLN2, hits give low values 0.981 | S. cerevisiae deletion strains, locus YPR119W, strain clb2, hits give low values 1.01 | S. cerevisiae deletion strains, locus YPR141C, strain kar3, hits give low values 1 | S. cerevisiae deletion strains, locus YPR163C, strain tif3, hits give low values 1.01 | S. cerevisiae deletion strains, locus YPR167C, strain met16, hits give low values 1.01 | S. cerevisiae deletion strains, strain wtn01, hits give low values 0.994 | S. cerevisiae strains, strain wild type, hits give low values 0.999
